Among all 330,000 compounds or so, about 1,400 (0.42%) were called active.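 How the source made its calls: active means inhibition above its plate's threshold, mean inhibition of all tested compounds on the plate plus 3 SD (cut at about 37% in these data); inactive means the rest.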 The entries come from a sample that favours actives as a whole.
Biological target: Orexin/Hypocretin receptor type 1 (Homo sapiens) (UniProt O43613)
Assay: OX1R (HCRTR1) antagonists, primary screen, fluorescence, CHO/OX1R cells, Fluo-8 calcium, orexin A (AID 434989);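 further: 0% = orexin A challenge wells and 100% = SB-334867-A antagonist wells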
Settings: Fluo-8 calcium fluorescence, at 5 µM, active compounds read high

Chain of Orexin/Hypocretin receptor type 1 (Homo sapiens) (O43613 whole entry, looked up): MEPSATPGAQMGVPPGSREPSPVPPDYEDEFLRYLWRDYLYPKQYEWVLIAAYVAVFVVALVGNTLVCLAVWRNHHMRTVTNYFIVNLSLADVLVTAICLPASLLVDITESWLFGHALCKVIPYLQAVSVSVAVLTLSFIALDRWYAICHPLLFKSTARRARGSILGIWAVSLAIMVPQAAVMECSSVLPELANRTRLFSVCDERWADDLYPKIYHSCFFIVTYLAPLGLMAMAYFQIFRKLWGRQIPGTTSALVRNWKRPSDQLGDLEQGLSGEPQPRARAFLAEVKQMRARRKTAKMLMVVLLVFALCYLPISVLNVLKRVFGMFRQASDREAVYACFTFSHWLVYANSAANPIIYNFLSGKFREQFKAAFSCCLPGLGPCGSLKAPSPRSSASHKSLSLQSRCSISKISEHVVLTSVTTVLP

Row | Structure (SMILES) | inhibition
1 | COc1cc2nc(N3CCN(C(=O)[C@@H]4CCCO4)CC3)nc(N)c2cc1OC | 2.61% (inactive)
2 | O=C1C2(Cl)C3(Cl)C4(Cl)C(Cl)(Cl)C5(Cl)C3(Cl)C1(Cl)C5(Cl)C24Cl (stereo not given) | 72.3% (active)
3 | CC(C(=O)Nc1ccc(Cl)cc1Cl)N1CC=C(c2ccccc2)CC1 (stereo not given) | 50% (active)
4 | Cc1ccc(CN2CCCC(C(=O)c3ccc4c(c3)OCO4)C2)cc1C (stereo not given) | -21.1% (inactive)
5 | CN1CCN(C(=S)SCC(=O)Nc2ccc(Cl)cc2C(=O)c2ccccc2)CC1 | -28.1% (inactive)
6 | Cc1ccc(C(C)C)c(OCC(=O)N2CCN(CC(=O)N3CCOCC3)CC2)c1 | 4.64% (inactive)
7 | O=C(N/N=C/c1c(O)n(C2CC2)c(=S)[nH]c1=O)c1ccccc1 | -22.4% (inactive)
8 | Cc1ccc(Cn2nnnc2CN2CCC(n3nnc4ccccc43)CC2)cc1 | -21.8% (inactive)
9 | CC1=C(C(=O)Nc2ccccc2)SCCO1 | -6.61% (inactive)
10 | Nc1ccc([N+](=O)[O-])cc1 | -2.36% (inactive)

Source: PubChem BioAssay AID434989 (The Scripps Research Institute Molecular Screening Center, 2010)
